# Experimental data reported in the supplement of paper PMC10681739.
# Legend:
# [1] = target: T1, ETS1 (UniProt P14921); experiment: ETS1 binding intensity (PBM fluorescence), ETS1 alone (arbitrary fluorescence units); higher = stronger binding; conditions: ETS1 concentration 1 nM; RUNX1 concentration 0 nM
# T1 sequence: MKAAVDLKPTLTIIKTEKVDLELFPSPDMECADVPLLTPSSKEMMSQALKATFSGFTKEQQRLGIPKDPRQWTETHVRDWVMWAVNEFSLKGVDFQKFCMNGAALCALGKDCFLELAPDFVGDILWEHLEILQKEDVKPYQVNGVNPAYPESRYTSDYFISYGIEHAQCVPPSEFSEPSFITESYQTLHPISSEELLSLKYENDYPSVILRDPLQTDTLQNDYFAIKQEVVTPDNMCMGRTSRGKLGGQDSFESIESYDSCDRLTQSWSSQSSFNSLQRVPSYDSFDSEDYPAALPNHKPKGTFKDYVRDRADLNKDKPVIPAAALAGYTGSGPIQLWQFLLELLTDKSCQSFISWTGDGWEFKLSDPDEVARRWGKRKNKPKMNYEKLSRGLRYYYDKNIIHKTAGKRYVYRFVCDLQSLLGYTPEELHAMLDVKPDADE
# [2] = target: RUNX1 (UniProt Q01196); experiment: RUNX1 binding intensity (PBM fluorescence), RUNX1 alone (arbitrary fluorescence units); higher = stronger binding; conditions: RUNX1 concentration 2 nM; ETS1 concentration 0 nM
# Chain of RUNX1 (Q01196 whole entry): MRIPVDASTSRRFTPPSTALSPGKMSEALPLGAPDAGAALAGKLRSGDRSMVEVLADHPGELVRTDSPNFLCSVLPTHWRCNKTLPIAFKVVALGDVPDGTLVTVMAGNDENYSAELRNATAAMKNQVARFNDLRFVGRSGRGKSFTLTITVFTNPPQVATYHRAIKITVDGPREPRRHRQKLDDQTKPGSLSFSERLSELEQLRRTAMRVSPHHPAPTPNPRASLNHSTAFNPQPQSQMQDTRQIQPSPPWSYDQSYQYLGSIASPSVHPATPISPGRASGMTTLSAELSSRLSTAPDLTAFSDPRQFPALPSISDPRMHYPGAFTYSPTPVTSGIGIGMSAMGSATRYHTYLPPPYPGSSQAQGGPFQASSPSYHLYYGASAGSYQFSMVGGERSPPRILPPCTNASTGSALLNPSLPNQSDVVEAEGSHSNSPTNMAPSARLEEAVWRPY
# Method: (§1)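 Cooperative gcPBM on 36-bp genomic probes with neighbouring ETS1 and RUNX1 sites. Recombinant human RUNX1 (2 nM) was incubated alone or with ETS1 (25 nM) and detected with anti-RUNX1 antibody plus Alexa488 secondary. Values are medians over 4 replicate spots; the RUNX1+ETS1 data were normalised to the RUNX1-only data. The probes sit in constant array flanks that are not printed.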
# [3] = target: T1, ETS1; experiment: ETS1 binding intensity (PBM fluorescence) in presence of RUNX1, normalised to ETS1-only experiment (arbitrary fluorescence units); higher = stronger binding; conditions: ETS1 concentration 1 nM; RUNX1 concentration 25 nM
# [4] = target: RUNX1 (UniProt Q01196); experiment: RUNX1 binding intensity (PBM fluorescence) in presence of ETS1, normalised to RUNX1-only experiment (arbitrary fluorescence units); higher = stronger binding; conditions: RUNX1 concentration 2 nM; ETS1 concentration 25 nM
# Method: as §1
# 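For RUNX1 binding intensity (PBM fluorescence) in presence of ETS1, normalised to RUNX1-only experiment in this document: Full-length recombinant human ETS1 or RUNX1 bound to double-stranded 36-bp genomic probes on microarrays, detected by protein-specific primary antibody and Alexa488 secondary, spot fluorescence as median of four replicate spots.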
# 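For RUNX1 binding intensity (PBM fluorescence), RUNX1 alone in this document: Full-length recombinant human RUNX1 bound to double-stranded 36-bp genomic probes on a high-density microarray, scored as Alexa488 fluorescence per spot via anti-RUNX1 antibody, median of four replicate spots.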
Sequence,ETS1 binding intensity [1],RUNX1 binding intensity [2],ETS1 binding intensity [3],RUNX1 binding intensity [4]
CTGTCATCTTCCTGACAGCACGCCCACAAAGGACCA,482,843,377,916
AGCGCCACACTTCCGCTTTGCGGCAGTGTGCGCCCC,3490,730,3280,1890
CAGAACGGTCCCCGGAACACTGCGGTTCCCGCCTGG,357,1040,895,889
TTTCTGACTTCCTGTGTGCTTCAGAAACCTCAATGA,2020,830,2570,2110
TCTGTGAAAAAGGATGTGCGGTTATGGAGGAGAACT,970,1210,3460,1930
CAGCTCCGACTTCCGGGTGCGGTACGGCGAAGCAGA,1320,756,1610,2140
CCAACTTTTGAGGGATGTGGTTACGTTTTCTAGATC,366,1410,1440,1620
AAGGTGGAAAAAGGATGTGGTTCTAAGCTGGCTTCT,887,735,1120,1020
AGGACCTAACACTCAGGAAGTGGTCAACCTTGCTGC,2760,897,3710,1420
CTTCGACCCCGGAAGCGCTAACCACCCCGGGGGCCG,4160,797,5880,1370
CTCGTGGGTGCCGGAAGTGGAGGCGGTTGGTGGGGT,15200,707,15900,1410
CGTGGCGGAAGCCGCGGGGACTGCGGGGGCGGAGTG,537,924,528,893
AGAAGCTGCAGTCCCGGAAGCGGTTTTAGGGGGCCG,4220,725,10100,1310
GTGTGGAAGGAGGAAGCGAGAATGTGGTTACTTAGG,718,868,1890,1190
ACCTGCACTTCCTCCTCCCTAGACCGCACCCTTCTC,491,2840,600,4300
TGCTTCCCGTCCGTGTCGCGGCCCTGCGGTTGGCGG,324,1080,813,3310
GCCCAGGGAAGCACTTCCTGCGGGGCGCGGTGCAGC,1030,744,1270,1500
CCAGGGCCGGAAGTGCTGGTGGTGGTTTCCATCATG,8960,733,13900,1750
TTACGACACTTCCGGCGACGCCCCGCAGCCTTCACC,2890,834,2740,1880

Sequence,ETS1 binding intensity [1],RUNX1 binding intensity [2],ETS1 binding intensity [3],RUNX1 binding intensity [4]
TACAATTCGCACCGGAACTTGCGGCCCGGCTTCATT,3630,729,4640,963
CAACACAGGATGTGCAGTATTATACCGCAAAGCACT,1710,1150,6950,2070
AGATTAGATGCAGGATGTGGTATACAAAGGCACGTT,2530,823,7140,1820
GGTTTAACGTTTCCGGTTTGTGGCTAGTTTCTTGTC,7540,1060,12500,3520
TTCAGTCCTGGTTTCCTGTGGTTCTAGGATCTTTAT,903,828,957,1440
CCTGCCTTCCGTCTTCCAGGCAGAACCACAGAGAGG,432,1180,481,1230
TTAAACACGGAAGTGCATCGGTTGTTGTGGTTATTC,1260,845,4360,1150
GCCACTTCCGGTCACTCCCCGCTGCGGCCTCGCGCT,7030,1190,8280,3940
TAAAACACCAGGAAACTCTGTGGTGAGTGGGAGGTG,787,1060,1220,903
GGCACCGGAAGTAGAGCTGCCCCTAGTTGCGGCAGT,9240,767,12800,1380
TGGGTACTTCCTGTGACAAATCGAGTTGACCACATG,1190,678,2230,1720
GTTGTCTTGCCCAAAGGAAGTGGTTACTAGACCAGA,1770,793,4870,1490
TTGCACACGTGGGCGGGAAGTGGTTAAGCGGCCTCA,1020,725,4280,1210
ACTTACAAAGGAAGTGACAGAACCACAGAAAAGACC,1230,732,2660,1240
CAGTGGCTAAGGATCCGGTGTTGCGGTGATACATGA,430,804,643,1280
TCTGGGACAGGAAAGACTTGTGGTTACTGCTGTTGA,808,1390,4470,3160
ATGGGGAACGGGAAATACGGCGGGAACCACAATCGC,734,777,1700,1020
GTGCTGAGCAGCTTCCCGTCTGCGGTGAAGACAGCC,396,1150,1040,1930
